Experimental data from the supplement of paper PMC3334620.
Whole data set: some 33,000 sequences, median “E-score (-0.5 to 0.5)” near -0.021, cut for the highest 2% near 0.32. Only a selection was taken, and the highest values are over-represented in it overall.

The sequences below were run against T1, Zap1 (UniProt P47043) (assay: PBM E-score (8-mer binding enrichment) (E-score (-0.5 to 0.5)); higher = stronger / more preferred TF binding). Conditions: protein concentration: 200 nM; construct: GST-full length.
T1 sequence: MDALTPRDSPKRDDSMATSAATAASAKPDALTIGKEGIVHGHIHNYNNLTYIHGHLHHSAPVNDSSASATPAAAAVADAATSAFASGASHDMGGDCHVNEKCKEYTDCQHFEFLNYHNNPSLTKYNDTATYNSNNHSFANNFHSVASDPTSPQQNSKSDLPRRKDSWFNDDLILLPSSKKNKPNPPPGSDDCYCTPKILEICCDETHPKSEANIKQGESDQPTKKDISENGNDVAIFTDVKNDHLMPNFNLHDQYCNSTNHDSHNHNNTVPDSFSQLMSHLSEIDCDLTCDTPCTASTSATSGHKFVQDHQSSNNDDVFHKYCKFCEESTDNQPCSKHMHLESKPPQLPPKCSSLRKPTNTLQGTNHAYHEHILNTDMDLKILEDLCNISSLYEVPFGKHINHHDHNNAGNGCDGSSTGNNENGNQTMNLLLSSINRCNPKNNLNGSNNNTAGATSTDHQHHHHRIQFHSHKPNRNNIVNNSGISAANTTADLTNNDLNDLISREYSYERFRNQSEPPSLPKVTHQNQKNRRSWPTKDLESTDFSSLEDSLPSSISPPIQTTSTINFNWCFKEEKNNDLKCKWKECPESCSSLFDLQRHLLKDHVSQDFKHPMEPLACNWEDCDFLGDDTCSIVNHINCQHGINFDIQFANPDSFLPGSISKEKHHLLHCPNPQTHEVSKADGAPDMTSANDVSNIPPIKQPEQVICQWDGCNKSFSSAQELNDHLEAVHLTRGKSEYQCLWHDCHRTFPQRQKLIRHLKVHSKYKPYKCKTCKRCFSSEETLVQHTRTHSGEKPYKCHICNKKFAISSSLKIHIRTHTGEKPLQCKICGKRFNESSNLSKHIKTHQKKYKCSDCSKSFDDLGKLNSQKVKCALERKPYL
Summary of the method: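 GST-tagged yeast TFs (full-length or DNA-binding domain) were made by PURExpress in vitro transcription/translation and applied at about 100-200 nM to universal all-10-mer Agilent arrays. The arrays were made double-stranded by primer extension, on fresh or once-stripped slides. Bound protein was detected with fluorescent anti-GST, and scans were normalised with masliner. Each ungapped eight-base word, pooled with its reverse complement, received an E-score (modified Wilcoxon-Mann-Whitney statistic) from the Universal PBM Analysis Suite.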

Sequence	PBM E-score
GCAACCAA	0.231
ACGGTAAC	0.364
CCCCCATA	-0.0168
ACATAACC	0.454
GGGTTACA	0.468
CGGACTTC	-0.17
GCGACACC	0.0184
GAGTCAGA	-0.157
ATACCCAA	0.247
AAGCTATT	-0.138
ATAACTCC	0.128
AGGACATG	-0.0235
AGTAGTTA	0.11
CCCTTAAG	0.335
CCAGTGTA	-0.00071
TGTGAGAA	-0.0687
CATCAAGG	0.0235
AAAACATA	0.0671
GTGTTGAA	-0.0764
CACGGGGA	-0.219
ATAAGGTA	0.231
CCTTAAAC	0.143
AAAGGGGG	-0.385
AATGACCC	0.3
TCCCTAGA	-0.0192

Sequence	PBM E-score
AAGTTCAG	-0.0476
ACCCACAA	0.353
ACCCTCGT	0.358
CAAGGTCA	0.386
AGATAACC	0.435
AGCCTTAA	-0.0565
GTCGCGAA	-0.0334
AGACAACC	0.31
ATTAACCC	0.334
GAAACATC	-0.0445
ACCCTTAG	0.432
CAGCCCAC	-0.113
CAAGGTTA	0.466
ATGGTTAG	0.316
ATTTAACC	0.418
CCCATAAC	0.355
GCTTTGAC	0.0804
AACCCAAC	0.282
CTCGAAGA	0.0261
CGCCAGCG	-0.255
CCCCCTGA	-0.209
CCCTTGAG	0.33
TACCGATA	0.102
CCCTGCGA	0.0758
AAACCGAA	0.114

Sequence	PBM E-score
AAGTAACG	0.052
AGGTTGCA	0.299
ATGTTATG	0.158
CAACCTTG	0.332
CTACTGTA	-0.0171
ATGGTCAA	0.245
CGCTACCC	0.302
CAAGGTGA	0.216
AGTTATAC	0.104
ATCAACGC	-0.0956
CCGGACCG	-0.129
GATTCCTA	0.0308
AGAGTCAT	-0.0584
CACCTTTA	0.118
AGGGGTAT	0.258
CCCCTAGA	0.147
AATCAGTC	-0.107
CACTACCA	0.22
AAATACCA	0.129
AACAACCC	0.408
CGGGTATA	0.317
AAACCTGT	0.0581
AAACTTGG	0.124
AGATAGCG	-0.163
AGGTTAAG	0.383

Sequence	PBM E-score
AATCAGCA	-0.0933
CAGATGAA	-0.103
GCTTAACC	0.327
CCTGTTGC	0.0211
ACAAAAGC	-0.0458
CGGGCCAC	0.125
TAGCCCTA	-0.0869
AAGTACCG	0.134
AACCTAGG	0.232
ACCCTATC	0.276
AGTACCAT	0.127
AGTTACTA	0.129
GATACCAC	0.183
GGCATAGA	-0.0663
AGCAGCCG	0.0213
CTTAGAGC	0.0313
AGGTAACC	0.441
ACAAGCCG	-0.223
GACCTTTA	0.401
ACACCCCA	0.0819
AGGGTAAA	0.235
GCCCTCTA	-0.245
AACCCGCA	0.314
GAACCGCA	0.149
GTAACCCA	0.468

Sequence	PBM E-score
TACCCAGA	0.265
CCCCTGAC	0.113
CCTTATAG	0.262
CTGGGTCA	0.143
GGTGATGA	0.338
AGATAACG	0.0406
GGATCCCC	-0.152
AACCTTCC	0.21
AGGTTACT	0.457
ATGGGGTG	0.143
AAATCTTG	0.0159
CTGTAAAC	0.16
GTGATTTA	0.193
GAGGGTCA	0.397
CATCAGCG	-0.182
AGATCAGA	-0.0903
TAAAGGTA	0.34
GCTCTTGA	-0.213
AAGGTTTG	0.176
AATACCCC	0.237
AAACCCTT	0.272
ACCCCCAT	0.0539
AACCCTCC	0.185
AACCCTAC	0.357
AACCTTCG	0.305

Sequence	PBM E-score
GAGGTTAA	0.429
CTGGGTAC	0.305
ATTGGGAG	-0.0694
CTTTTAAC	0.0885
AACCCACG	0.156
CAGGGGAG	-0.0274
CAGGGTAG	0.306
CCGTAACA	0.0988
TGTGTTAA	0.0894
AGGTGACA	0.0888
TCCTTAAA	0.15
CACATAGC	-0.136
AAAGGTAA	0.361
GAGGTTCA	0.254
CAGGTTTA	-0.0228
AAGGAGGA	-0.291
ACCCCTCG	0.347
TAAAGGGA	0.145
ACACAATC	0.00143
ACGGGTCA	0.223
AAAGGGTA	0.415
ACCCCTGC	0.167
ACCCCAAA	0.337
CGCGGTTC	0.181
CTAACCTC	0.305

Sequence	PBM E-score
CGTTAACA	0.00812
AGAGAGAC	-0.00859
AACCATAC	0.159
GATGGCAA	-0.0776
ACACCAGT	-0.0248
AAAGGTCT	0.238
CCACAAGG	0.33
CCCCTAAA	0.0485
TAGGGTGA	0.299
GTGAGTCA	-0.0169
AGGGTTGA	0.271
AAGGGGGA	-0.245
CGTGACCA	0.35
ACCCGAAG	0.197
ACTAGAGG	-0.0174
CACGGTTA	0.372
GGGTACAC	0.141
TGCCCTAA	-0.171
GCAGGGGA	-0.177
CCGGAGGA	-0.228
ATAGTTGC	0.135
AACGAATA	-0.00355
ACATTCGT	-0.0131
GCGGTTGA	0.149
